In PubChem BioAssay (NCI) one finds growth data, which are given here for ten molecules.

Each structure is given as a SMILES string. The panel holds about 83,000 compounds, 20% with a hit somewhere; the sample as a whole holds those more often.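 48-hour exposure, single concentration, 96-well plates; percent growth endpoint where 0 means no net growth. Active: below 10.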 Unmarked numbers belong to inactive results. Activity calls are given as the source filed them.

For the assay, the system named is OVCAR-4 ovarian. The experiment in a line: NCI-60 one-dose screen, 48 h (100 = growth as untreated, 0 = no growth, -100 = all killed). The following applies: 10 µM unless noted.
For `CC(=O)OC[C@]12CC[C@@H]([C@@H](C)c3nnc(-c4ccncc4)o3)[C@@H]1[C@H]1CC[C@@H]3[C@@]4(C)CC[C@H](OC(C)=O)C(C)(C)[C@@H]4CC[C@@]3(C)[C@]1(C)CC2`, the growth is 72.3%. As for `CCN(CC)c1ccc(/C=N/NC(=O)Cc2ccc(Nc3ccnc(C(F)(F)F)c3)cc2)c(O)c1`, the figure is 20.9%; as for `Cc1cc2c(cc1C)N(C(=O)CCl)CC(=O)N2`, 60.6%; as for `C#CC#CC#CC#CC#CC#CC#CC#CC[C@@H]1OC[C@@H](COC(=O)O[C@@H](C(=O)O[C@H]2C[C@@]3(O)[C@@H](OC(=O)c4ccccc4)[C@@H]4[C@]5(OC(C)=O)CO[C@@H]5C[C@H](O)[C@@]4(C)C(=O)[C@H](OC(C)=O)C(=C2C)C3(C)C)[C@@H](NC(=O)c2ccccc2)c2ccccc2)O1`, 83.9%.

Consider `CCN1C(=O)N(CC)C2C1NN=c1s/c(=C\c3cnc(C)n3C)c(=O)n12` (stereo not given), for which the growth was 52%. Consider `C/C=C(\C)C(=O)N[C@H]1C(O)C[C@]2(C)C3CC[C@@]4(C)C(CC[C@@H]4C(C)N(C)C)C3CCC2C1O` (stereo not given in full), for which the growth is 24.2%. As for `C#Cc1cccc(Nc2nc(C)nc3cc(NC(=O)CCl)ccc23)c1`, the figure is -42.2% (active); as for `CSc1nn2c(-c3ccc4ccccc4c3)ccnc2c1C#N`, 1.79% (active); as for `CCN(CC)CCCOc1ccc2ncnc(Nc3ccc(Oc4cccc(C(F)(F)F)c4)c(Cl)c3)c2c1`, 7.23% (active). Take `O=C1/C(=C\c2ccccn2)c2ccccc2N1c1c(Cl)cccc1Cl`: the growth is 3.21% (active).
